Measurements taken from the supplement of paper PMC11732987, “Enantioselective OTUD7B fragment discovery through chemoproteomics screening and high-throughput optimisation” (Communications Chemistry, 2025).

Experiments:
Test in all cases: log2 ratio of Biotin-Ahx-Ub-VS probe labelling (fragment/DMSO); higher = less target engagement (more negative = stronger competition), active = hit call of the paper (q ≤ 0.05, log2 ratio ≤ -1)
Conditions in all cases: compound concentration: 200 uM; treatment time: 3 h
USP34 = USP34 (UniProt Q70CQ2)
Chain of USP34 (Q70CQ2 whole entry, the tested form may be a part): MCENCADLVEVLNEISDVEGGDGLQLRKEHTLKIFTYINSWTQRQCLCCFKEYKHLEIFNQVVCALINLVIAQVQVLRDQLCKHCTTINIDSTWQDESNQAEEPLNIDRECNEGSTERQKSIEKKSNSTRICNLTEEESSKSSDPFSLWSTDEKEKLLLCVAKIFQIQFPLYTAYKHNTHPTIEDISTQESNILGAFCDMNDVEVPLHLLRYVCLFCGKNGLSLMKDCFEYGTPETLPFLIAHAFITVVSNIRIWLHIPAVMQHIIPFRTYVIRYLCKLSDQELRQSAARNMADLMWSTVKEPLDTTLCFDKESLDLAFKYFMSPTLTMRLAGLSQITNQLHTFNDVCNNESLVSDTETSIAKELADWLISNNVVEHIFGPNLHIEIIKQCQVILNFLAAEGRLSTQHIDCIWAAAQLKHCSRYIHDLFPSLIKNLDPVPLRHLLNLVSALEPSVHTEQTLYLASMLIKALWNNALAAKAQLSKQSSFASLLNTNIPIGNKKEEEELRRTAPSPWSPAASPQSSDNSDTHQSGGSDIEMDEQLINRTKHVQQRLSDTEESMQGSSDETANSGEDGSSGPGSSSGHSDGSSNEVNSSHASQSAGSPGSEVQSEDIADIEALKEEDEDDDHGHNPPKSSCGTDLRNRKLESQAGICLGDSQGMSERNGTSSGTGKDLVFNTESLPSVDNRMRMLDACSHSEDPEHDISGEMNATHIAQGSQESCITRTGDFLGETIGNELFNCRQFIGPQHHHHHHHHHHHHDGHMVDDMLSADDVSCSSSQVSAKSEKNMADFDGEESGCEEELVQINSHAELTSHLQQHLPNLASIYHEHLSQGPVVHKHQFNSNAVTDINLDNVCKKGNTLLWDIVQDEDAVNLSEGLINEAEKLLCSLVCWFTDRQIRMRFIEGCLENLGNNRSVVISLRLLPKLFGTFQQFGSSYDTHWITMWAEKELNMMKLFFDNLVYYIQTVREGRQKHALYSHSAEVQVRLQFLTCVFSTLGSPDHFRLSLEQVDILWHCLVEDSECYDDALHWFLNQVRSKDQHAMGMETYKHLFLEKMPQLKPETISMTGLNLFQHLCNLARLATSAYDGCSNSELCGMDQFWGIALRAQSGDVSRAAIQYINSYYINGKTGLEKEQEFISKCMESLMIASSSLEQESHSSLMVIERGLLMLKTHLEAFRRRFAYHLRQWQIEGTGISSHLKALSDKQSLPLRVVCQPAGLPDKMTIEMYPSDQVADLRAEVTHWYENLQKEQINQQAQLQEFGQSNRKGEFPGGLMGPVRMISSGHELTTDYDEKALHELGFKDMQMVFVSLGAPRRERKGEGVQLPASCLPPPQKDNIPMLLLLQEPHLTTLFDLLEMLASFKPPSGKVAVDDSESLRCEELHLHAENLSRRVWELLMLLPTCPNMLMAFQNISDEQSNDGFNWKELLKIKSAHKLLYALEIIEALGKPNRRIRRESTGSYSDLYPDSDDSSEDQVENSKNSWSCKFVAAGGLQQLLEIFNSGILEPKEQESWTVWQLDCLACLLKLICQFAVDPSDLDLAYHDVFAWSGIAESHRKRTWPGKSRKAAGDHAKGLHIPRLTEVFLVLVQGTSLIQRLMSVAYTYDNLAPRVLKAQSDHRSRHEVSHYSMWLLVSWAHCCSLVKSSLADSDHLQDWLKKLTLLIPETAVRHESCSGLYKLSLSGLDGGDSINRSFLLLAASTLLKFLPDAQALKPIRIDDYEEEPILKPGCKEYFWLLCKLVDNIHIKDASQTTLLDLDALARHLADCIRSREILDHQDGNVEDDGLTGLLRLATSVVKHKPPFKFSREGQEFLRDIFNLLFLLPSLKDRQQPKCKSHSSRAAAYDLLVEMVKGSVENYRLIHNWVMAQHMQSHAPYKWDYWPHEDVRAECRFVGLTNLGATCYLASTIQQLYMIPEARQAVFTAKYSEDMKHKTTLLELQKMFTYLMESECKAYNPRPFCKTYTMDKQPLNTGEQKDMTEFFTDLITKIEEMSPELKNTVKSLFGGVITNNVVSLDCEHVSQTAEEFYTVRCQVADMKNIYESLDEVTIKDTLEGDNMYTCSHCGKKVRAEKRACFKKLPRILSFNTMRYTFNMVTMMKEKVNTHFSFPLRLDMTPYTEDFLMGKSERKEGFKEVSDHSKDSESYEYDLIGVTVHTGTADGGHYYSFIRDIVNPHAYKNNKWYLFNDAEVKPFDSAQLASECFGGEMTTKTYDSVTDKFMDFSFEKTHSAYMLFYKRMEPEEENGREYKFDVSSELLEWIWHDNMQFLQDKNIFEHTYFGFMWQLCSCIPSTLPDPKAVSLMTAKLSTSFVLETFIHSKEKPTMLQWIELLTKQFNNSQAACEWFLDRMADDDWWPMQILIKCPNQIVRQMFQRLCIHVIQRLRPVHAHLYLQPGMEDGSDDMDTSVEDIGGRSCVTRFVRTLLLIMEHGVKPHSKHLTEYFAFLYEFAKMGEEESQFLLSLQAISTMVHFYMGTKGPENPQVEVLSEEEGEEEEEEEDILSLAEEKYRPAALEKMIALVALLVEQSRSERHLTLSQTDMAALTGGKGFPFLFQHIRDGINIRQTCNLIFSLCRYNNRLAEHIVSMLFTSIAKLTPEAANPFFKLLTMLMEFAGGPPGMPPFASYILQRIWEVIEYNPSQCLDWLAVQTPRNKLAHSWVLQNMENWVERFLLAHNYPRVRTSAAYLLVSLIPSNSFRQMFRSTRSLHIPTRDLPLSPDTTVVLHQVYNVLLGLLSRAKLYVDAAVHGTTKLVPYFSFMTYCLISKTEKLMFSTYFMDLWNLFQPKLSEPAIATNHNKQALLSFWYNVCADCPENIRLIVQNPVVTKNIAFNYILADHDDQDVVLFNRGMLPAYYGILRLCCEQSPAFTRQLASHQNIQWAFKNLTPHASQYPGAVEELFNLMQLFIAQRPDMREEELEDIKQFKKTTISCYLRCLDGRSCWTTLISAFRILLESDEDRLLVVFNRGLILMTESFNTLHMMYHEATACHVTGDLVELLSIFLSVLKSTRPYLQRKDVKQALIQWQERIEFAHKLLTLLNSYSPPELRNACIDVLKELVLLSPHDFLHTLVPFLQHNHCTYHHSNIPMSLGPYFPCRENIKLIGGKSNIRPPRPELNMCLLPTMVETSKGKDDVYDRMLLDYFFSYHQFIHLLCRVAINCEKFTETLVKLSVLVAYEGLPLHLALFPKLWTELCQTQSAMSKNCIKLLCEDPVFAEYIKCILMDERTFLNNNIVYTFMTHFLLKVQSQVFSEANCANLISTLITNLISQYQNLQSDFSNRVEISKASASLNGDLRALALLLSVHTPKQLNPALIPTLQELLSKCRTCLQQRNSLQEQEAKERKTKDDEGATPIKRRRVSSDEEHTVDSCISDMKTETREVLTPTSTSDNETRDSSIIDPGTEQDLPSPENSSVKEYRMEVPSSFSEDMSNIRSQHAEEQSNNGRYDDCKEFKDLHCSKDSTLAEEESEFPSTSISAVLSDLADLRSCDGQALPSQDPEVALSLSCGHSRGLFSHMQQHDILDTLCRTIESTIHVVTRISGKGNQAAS
Method in brief: (§1)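 Fragment (200 µM) or vehicle was incubated for 3 h with triplicate HEK293T lysate samples of 495 µg, which were then treated with Biotin-Ahx-Ub-VS at 0.5 µM final for 1 h. Labelled DUBs were enriched on NeutrAvidin, digested with LysC and trypsin, and analysed by diaPASEF LC-MS/MS. Values are average log2 fragment/vehicle ratios from an unpaired t-test on global-median-normalised Spectronaut label-free quantities, using proteins with ≥2 unique peptides.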

USP36 = target: T1, USP36 (UniProt Q9P275)
T1 sequence (whole entry): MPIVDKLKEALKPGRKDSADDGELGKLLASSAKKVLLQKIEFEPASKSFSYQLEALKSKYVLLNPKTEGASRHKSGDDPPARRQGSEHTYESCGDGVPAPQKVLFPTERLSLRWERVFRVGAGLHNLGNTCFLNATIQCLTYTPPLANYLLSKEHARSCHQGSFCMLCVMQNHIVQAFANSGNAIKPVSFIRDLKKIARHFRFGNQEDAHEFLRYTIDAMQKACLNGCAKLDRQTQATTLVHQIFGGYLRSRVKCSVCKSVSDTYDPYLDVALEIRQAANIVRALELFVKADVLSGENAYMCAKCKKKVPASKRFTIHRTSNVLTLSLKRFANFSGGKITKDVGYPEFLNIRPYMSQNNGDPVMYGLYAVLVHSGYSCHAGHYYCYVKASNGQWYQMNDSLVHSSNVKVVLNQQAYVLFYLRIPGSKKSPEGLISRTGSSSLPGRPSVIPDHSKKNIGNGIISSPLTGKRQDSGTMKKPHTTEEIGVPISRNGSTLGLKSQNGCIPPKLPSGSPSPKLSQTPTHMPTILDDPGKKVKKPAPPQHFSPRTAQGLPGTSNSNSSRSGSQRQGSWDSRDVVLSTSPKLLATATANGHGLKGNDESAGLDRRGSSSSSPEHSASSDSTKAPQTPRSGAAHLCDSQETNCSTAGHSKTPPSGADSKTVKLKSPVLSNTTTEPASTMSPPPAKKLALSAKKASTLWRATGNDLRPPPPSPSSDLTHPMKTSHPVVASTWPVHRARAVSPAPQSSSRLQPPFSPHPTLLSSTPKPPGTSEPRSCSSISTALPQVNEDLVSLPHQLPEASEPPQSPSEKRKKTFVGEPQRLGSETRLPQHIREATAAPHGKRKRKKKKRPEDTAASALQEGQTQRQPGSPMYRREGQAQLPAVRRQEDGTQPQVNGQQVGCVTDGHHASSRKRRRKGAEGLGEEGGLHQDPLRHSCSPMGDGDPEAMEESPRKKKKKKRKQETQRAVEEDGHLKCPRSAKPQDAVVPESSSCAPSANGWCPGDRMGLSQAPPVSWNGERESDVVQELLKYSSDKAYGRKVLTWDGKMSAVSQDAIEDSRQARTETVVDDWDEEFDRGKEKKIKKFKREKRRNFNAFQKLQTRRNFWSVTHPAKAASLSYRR
Method in brief: as §1

USP38 = target: T2, USP38 (UniProt Q8NB14)
T2 sequence (whole entry): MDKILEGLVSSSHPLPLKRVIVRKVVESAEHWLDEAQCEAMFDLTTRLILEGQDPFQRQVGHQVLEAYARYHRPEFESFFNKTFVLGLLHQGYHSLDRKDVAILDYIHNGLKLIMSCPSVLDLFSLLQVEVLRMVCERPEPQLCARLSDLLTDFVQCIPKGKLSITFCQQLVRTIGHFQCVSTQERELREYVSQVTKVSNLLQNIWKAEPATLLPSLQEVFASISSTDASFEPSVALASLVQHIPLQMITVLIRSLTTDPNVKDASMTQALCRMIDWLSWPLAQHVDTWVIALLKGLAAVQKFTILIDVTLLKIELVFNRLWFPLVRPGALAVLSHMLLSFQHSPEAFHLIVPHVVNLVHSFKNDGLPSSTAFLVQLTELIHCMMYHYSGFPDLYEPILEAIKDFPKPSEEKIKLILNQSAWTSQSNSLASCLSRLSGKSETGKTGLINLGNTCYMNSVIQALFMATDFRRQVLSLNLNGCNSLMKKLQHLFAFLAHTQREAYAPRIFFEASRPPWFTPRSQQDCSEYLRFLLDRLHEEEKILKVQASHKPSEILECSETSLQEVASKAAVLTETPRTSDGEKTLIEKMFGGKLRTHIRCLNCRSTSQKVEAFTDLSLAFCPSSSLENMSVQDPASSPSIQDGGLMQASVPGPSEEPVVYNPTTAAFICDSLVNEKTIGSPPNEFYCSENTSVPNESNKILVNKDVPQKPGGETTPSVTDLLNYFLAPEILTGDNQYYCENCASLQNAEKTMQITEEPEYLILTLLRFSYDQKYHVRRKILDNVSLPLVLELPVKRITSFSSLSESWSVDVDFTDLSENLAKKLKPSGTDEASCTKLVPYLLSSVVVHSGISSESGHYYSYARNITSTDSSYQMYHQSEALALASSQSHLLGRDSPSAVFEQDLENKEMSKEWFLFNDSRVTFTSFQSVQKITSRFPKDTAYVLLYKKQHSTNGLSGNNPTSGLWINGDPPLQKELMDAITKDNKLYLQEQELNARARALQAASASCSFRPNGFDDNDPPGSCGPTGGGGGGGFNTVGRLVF
Method in brief: as §1

USP39 = target: T3, USP39 (UniProt Q53GS9)
T3 sequence (whole entry): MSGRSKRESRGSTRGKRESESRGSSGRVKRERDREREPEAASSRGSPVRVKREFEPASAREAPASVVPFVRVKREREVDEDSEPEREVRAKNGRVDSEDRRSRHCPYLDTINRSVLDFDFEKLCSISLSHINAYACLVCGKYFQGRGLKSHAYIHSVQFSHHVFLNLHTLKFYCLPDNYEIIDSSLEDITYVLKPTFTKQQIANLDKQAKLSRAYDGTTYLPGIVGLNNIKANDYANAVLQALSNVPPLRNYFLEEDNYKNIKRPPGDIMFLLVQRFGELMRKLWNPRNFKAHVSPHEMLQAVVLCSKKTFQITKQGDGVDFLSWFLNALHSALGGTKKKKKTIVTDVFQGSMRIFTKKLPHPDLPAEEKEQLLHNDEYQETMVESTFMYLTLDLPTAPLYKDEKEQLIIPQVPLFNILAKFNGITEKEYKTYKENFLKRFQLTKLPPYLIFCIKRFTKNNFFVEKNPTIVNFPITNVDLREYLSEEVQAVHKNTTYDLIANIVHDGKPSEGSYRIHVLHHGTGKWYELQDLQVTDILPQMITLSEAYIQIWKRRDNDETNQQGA
Method in brief: as §1

USP4 = target: T4, USP4 (UniProt Q13107)
T4 sequence (whole entry): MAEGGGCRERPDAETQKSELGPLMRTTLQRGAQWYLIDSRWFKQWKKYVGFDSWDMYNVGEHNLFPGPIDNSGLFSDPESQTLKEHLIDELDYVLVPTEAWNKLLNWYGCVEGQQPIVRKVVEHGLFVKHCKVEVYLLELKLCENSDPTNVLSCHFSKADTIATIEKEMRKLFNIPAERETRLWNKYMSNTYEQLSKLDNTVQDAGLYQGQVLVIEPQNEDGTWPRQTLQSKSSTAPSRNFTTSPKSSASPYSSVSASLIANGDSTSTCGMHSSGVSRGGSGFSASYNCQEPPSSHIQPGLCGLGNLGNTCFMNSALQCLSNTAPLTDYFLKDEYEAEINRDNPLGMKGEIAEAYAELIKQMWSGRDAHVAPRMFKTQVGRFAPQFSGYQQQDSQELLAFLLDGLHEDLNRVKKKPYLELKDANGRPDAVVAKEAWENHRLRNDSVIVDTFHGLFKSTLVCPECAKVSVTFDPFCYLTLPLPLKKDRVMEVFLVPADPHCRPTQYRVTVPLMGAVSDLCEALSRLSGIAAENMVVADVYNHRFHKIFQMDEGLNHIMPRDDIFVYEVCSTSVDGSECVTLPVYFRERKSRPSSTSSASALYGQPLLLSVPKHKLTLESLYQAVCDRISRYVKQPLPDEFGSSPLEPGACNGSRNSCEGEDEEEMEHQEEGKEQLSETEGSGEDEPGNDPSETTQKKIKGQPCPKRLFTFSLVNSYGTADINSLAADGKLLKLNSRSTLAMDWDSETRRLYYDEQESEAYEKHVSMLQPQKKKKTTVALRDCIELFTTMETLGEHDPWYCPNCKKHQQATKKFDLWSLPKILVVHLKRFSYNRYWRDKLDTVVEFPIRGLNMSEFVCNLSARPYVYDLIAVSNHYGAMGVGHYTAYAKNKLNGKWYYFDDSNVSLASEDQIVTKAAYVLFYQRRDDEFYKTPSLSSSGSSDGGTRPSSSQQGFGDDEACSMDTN
Method in brief: as §1

Measured: log2 ratio of Biotin-Ahx-Ub-VS probe labelling

Cc1ccc(N(C(=O)CCl)C2C=CS(=O)(=O)C2)cc1 (stereo not given)
inactive: USP34 -0.0862 | USP36 -0.145 | USP38 0.105 | USP39 0.107 | USP4 0.0944
